The whole screen tested about 360,000 compounds, of which about 2,300 (0.64%) were called active. What follows is part of a selection rich in actives, with near analogues and random picks from the rest. Values without a mark were called inactive.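 How the source made its calls: active means compounds giving at least 50% protection of heart cells from peroxide-induced death in the single-dose screen, raw or plate-pattern-corrected value; inactive means the rest.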
experiment: H9c2 cardiomyocyte survival under peroxide injury – uHTS, H9c2 cells, ATPLite luminescence, primary screen (AID 588492); details: H9c2 cardiomyocytes, 2 h, at 20 µM, active compounds read high;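 further: 0% = DMSO wells with peroxide and 100% = DMSO wells without peroxide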

| SMILES | protection from H2O2 cell death |
| --- | --- |
| CCCCN(CCCC)CCC(O)c1cc2c(Cl)cc(Cl)cc2c2cc(C(F)(F)F)ccc12 (stereo not given) | -33.9% |
| C[C@H](O)[C@@H]1C(=O)N2CCc3c([nH]c4ccccc34)[C@@H]2C[C@@H]1N(C)C(=O)Nc1ccc(F)cc1 | -2.1% |
| COc1cccc(-c2cc(NC(C)=O)c3ncc(-c4cccc(C(C)=O)c4)n3c2)c1 | 24.1% |
| O=C(CNC(=O)c1ccc(Cl)cc1Cl)NCC(=O)Nc1ccccc1N1CCOCC1 | -2.6% |
| COc1ccc(S(=O)(=O)NC(=O)C2(C)CCN2C(=O)COc2ccc(Cl)cc2)cc1 (stereo not given) | 5.6% |
| O=C(NCc1cccs1)C(=O)NCC1OCCCN1S(=O)(=O)c1ccc(F)cc1 (stereo not given) | 6% |
| Cc1ccc(/C=N/NC(=O)CSc2nc3ccccc3o2)cc1 | -4.4% |
| Cc1cc(C)c(S(=O)(=O)c2ccc(F)cc2C)c(=O)[nH]1 | 11.1% |
| CCN(CC)CCCNC(=O)c1c(O)c2cc(F)cc3c2n(c1=O)C(C)CC3 (stereo not given) | 22.2% |
| Cc1cc(C)c2c(n1)sc1c(=O)n(-c3ccccc3)c(=O)[nH]c12 | 4.5% |
| CC(=O)c1c(C)[nH]c(C(=O)OCC(=O)Nc2sc3c(c2C#N)CCCC3)c1C | -12.2% |
| Cc1cc(C(=O)N/N=C/c2cc([N+](=O)[O-])cc(C)c2O)n[nH]1 | 58.2% (active) |
| CCCn1c(N)c(C(=O)CSc2nnc(-c3cccnc3)n2-c2ccc(C)cc2C)c(=O)[nH]c1=O | 22.9% |
| Cc1cc(C(F)F)nn1CC(=O)NC1CCCCCC1 | -3.7% |
| COC(=O)c1ccc(C(NC(=O)OCc2ccccc2)/C(C)=C/[C@@H](C)C(=O)NCc2ccc(OC)c(OC)c2)cc1 (stereo not given in full) | 52% (active) |
| Oc1ccc(Br)cc1C=Nc1ccc2[nH]ncc2c1 | 63.8% (active) |
| O=C(COC(=O)Cn1[nH]c(=O)c2ccccc2c1=O)Nc1c(Cl)cccc1C(F)(F)F | 88.6% (active) |
| O=C(NC(=O)N1CCSCC1)c1c(Cl)cccc1Cl | 4.6% |
| Cc1cccc(NC(=S)NCCc2ccc(Cl)cc2)c1C | -6.5% |
| Cc1ccc(NC(=O)C2CC2c2ccccc2)cc1 (stereo not given) | -6.9% |
| Cc1ccc(-c2csc(NC(=O)Cn3[nH]c(=O)c4ccccc4c3=O)n2)cc1 | 52% (active) |
| COc1cc(/C=N/NC(=O)c2ccccc2)ccc1OS(=O)(=O)c1ccccc1 | 81.8% (active) |
| Cc1ccc(S(=O)(=O)N(C)CC(=O)OCC(=O)Nc2ccccc2)cc1 | -0.1% |

| SMILES | protection from H2O2 cell death |
| --- | --- |
| Oc1cc2c(cc1O)CN(C(=S)NCCc1ccc(Cl)cc1)CCC2 | 74.4% (active) |
| COc1ccc(OC)c(C(O)c2ncc(-c3cccc(C(F)(F)F)c3)[nH]2)c1 (stereo not given) | -12.4% |
| CC1=C/C(=N\S(=O)(=O)c2ccccc2)C(C(C)C)=CC1=O | 63.7% (active) |
| CCN1CCN(C(c2cccnc2)c2cc(Cl)c3cccnc3c2O)CC1 (stereo not given) | 64% (active) |
| Cn1nnnc1-c1cc(Cl)cc(Cl)c1 | -2.9% |
| Cc1ccc(C)c(NC(=O)CSc2nc3c(oc4ccccc43)c(=O)n2-c2ccccc2)c1 | -6.4% |
| CC(=O)Nc1ccc(-c2cn3cccnc3n2)cc1 | -2% |
| C[C@H]1Cn2cnc(C(=O)N[C@@H](Cc3c[nH]c4ccccc34)C(=O)OC(C)(C)C)c2C(=O)N1 | 99.5% (active) |
| Cc1c(C)n2c(SCC(=O)NC3CCCC3)nnc2[nH]c1=O | 1.3% |
| O=C(c1ccccc1)N1CCN(C(=O)c2cc3nc(-c4ccccc4)cc(C(F)(F)F)n3n2)CC1 | 11.3% |
| CCCCC(=O)Nc1ccc2c(c1)C(=O)NC2=O | 9.9% |
| COc1ccccc1C(=O)C(O)c1ccccc1OC (stereo not given) | 1.8% |
| O=C(N/N=C/c1cccc2cccnc12)[C@H]1C[C@@H]1c1ccccc1 | 84.8% (active) |
| Cc1ccc(NC(=O)C(C)OC(=O)Cc2c[nH]c3ccccc23)cc1S(=O)(=O)N1CCOCC1 (stereo not given) | -2.5% |
| O=C(CSCc1c(Cl)cccc1Cl)NN1C(=O)c2ccccc2C1=O | 5.5% |
| COc1cc(-c2nnc(NC(=O)CS(=O)(=O)c3ccc(Cl)cc3)o2)cc(OC)c1OC | 6.5% |
| COc1cc(NC(=O)COC(=O)c2ccc([N+](=O)[O-])s2)cc(OC)c1OC | 41.6% |
| Cc1cc(O)ccc1NC1=CC(=O)CC(C)(C)C1 | -13.4% |
| O=C(c1ccncc1)N1CCN(S(=O)(=O)c2cc(C(F)(F)F)cc(C(F)(F)F)c2)CC1 | -1.3% |
| CC(OC(=O)CNC(=O)c1cccc(F)c1)C(=O)NC1CCCCC1C (stereo not given) | 2% |
| CC1CCN(C(=O)CN(c2ccc(Oc3ccccc3)cc2)S(C)(=O)=O)CC1 | -13.4% |
| COc1cccc(/C=C(/CC(=O)Nc2ccc(N3CCOCC3)cc2)c2nc3ccccc3s2)c1 | -4.6% |
| COC(=O)c1ccc(Nc2ncnc3sccc23)cc1 | 5.6% |

| SMILES | protection from H2O2 cell death |
| --- | --- |
| CCn1c(/C=N/NC(=O)c2ccc(OC)cc2)nc2ccccc21 | 50.7% (active) |
| N#C/C(=C\c1ccc(-c2cccc([N+](=O)[O-])c2)o1)C(=O)NCCN1CCOCC1 | 55% (active) |
| O=C(OCc1cn([C@H]2C[C@H](c3ccccc3)N(C(=O)c3cccs3)C[C@@H]2O)nn1)c1ccccc1 | -0.9% |
| Cc1nn(Cc2ccccc2Cl)c(C)c1NC(=O)Cn1nc([N+](=O)[O-])c(Cl)c1C | 15.4% |
| CC1CCCCC1NC(=O)COc1ccc(C#N)cc1 (stereo not given) | 7% |
| CC(C)C1CCN(C(=O)C2CCC(=O)N(C3CCCCCC3)C2)CC1 (stereo not given) | -2.1% |
| O=S(=O)(Nc1ccccn1)c1cccc(S(=O)(=O)c2ccc(Cl)cc2)c1 | -4.1% |
| CCn1cc(C(=O)N[C@@H](C)C(=O)NCCO)c(=O)c2cc3c(cc21)OCO3 | 3% |
| COc1ccc(CSc2nnnn2-c2ccc(O)cc2)cc1F | -8.7% |
| O=C(c1ccc(N2CCOCC2)c([N+](=O)[O-])c1)N1CCN(S(=O)(=O)c2cccs2)CC1 | -4.8% |
| COC(=O)[C@@H]1CCCN1C(=O)c1cc(COc2cccc3cccnc23)on1 | 11.6% |
| CCO[C@H]1OC(C(=O)N2CCOCC2)=C[C@@H](c2ccc3c(c2)OCO3)[C@@H]1CCCO | 2.8% |
| COC(=O)c1noc(C)c1-c1ccnn1C(=O)c1ccc(Cl)cc1 | 3.5% |
| Cn1cccc1C(=O)NC(=O)COC(=O)Cc1coc2ccc3ccccc3c12 | -3.6% |
| Cc1cccc(Nc2nnc(SCC(=O)c3c(N)n(C4CC4)c(=O)[nH]c3=O)s2)c1C | -2.2% |
| CCOC(=O)c1sc(NC(=O)C2CSC3(C)CCC(=O)N23)nc1C (stereo not given) | 4% |
| CN(Cc1ccccc1F)c1cc2c(c3c1ccn3C)C1CCC2O1 (stereo not given) | -4.4% |
| Cc1ccc(C)c(C(=O)COC(=O)Cn2[nH]c(=O)c3ccccc3c2=O)c1 | 82% (active) |
| O=C(NCC(O)c1nc2ccccc2[nH]1)c1ccc(Br)cc1 (stereo not given) | -3.3% |
| COc1ccc(CN(C)C(=O)c2cc(-c3ccc(C)cc3C)nc3ccccc23)c(OC)c1OC | 48.9% |
| O=C(COc1ccccc1F)Nc1nc(-c2ccccn2)cs1 | 60% (active) |
| OC(c1cc(Cl)cc(Cl)c1)c1ncc(-c2ccccc2C(F)(F)F)[nH]1 (stereo not given) | -8.9% |
| CCc1nc2ccc(C(=O)NC3CCN(Cc4ccccc4)CC3)cn2c1N(C)CCN1CCOCC1 | 7% |

| SMILES | protection from H2O2 cell death |
| --- | --- |
| O=C(NCCN1C(=O)C2C3C=CC(C3)C2C1=O)Nc1ccccn1 (stereo not given) | -2.9% |
| CC1(C(=O)NS(=O)(=O)Cc2cccc(Cl)c2)CCN1C(=O)Cc1ccccc1 (stereo not given) | -2.8% |
| Cc1ccc(N/C(N)=N/c2nc(C(F)(F)F)cc(C(F)(F)F)n2)cc1 | -14.8% |
| Cn1c(C(=O)NCCN2CCc3ccccc3C2)cc2c(=O)[nH]c3ccccc3c21 | 19.2% |
| CCc1ccc2c(c1)cc(CN(C(=S)Nc1ccccc1Cl)C1CC1)c1nnnn12 | -3.2% |
| CCCn1c(SCC(=O)Nc2ccc(C)c(S(=O)(=O)N3CCOCC3)c2)n[nH]c1=O | 6.6% |
| CN1CCNC(=O)C1CC(=O)N1CC=C(c2ccc(F)cc2)CC1 (stereo not given) | -0.1% |
| CCOc1ncccc1C(=O)N(CC)CC(=O)Nc1ccc(NC(C)=O)cc1 | -4.3% |
| O=C(O)Cn1c(Cc2ccccc2)nc2ccccc21 | 11.1% |
| O=C(OCC(=O)N1CCN(c2ccccc2)CC1)c1ccc([N+](=O)[O-])s1 | -0.2% |
| Cc1ccc2nc3c(cc(C(=O)NCCc4ccccc4)c(=N)n3CC3CCCO3)c(=O)n2c1 (stereo not given) | 5.6% |
| Oc1c(C(c2ccccn2)N2CCOCC2)ccc2cccnc12 (stereo not given) | 64.9% (active) |
| CC(C)=CCc1ccc(O)c(=O)cc1C(C)C | 54.2% (active) |
| CCN(CC)c1ccc(C(=O)NNC(=O)CCc2nc3ccccc3c(=O)[nH]2)cc1 | 56.2% (active) |
| Cc1cc2c(cc1S(=O)(=O)CCC(=O)NCc1ccccc1)OCC(=O)N2 | 2.9% |
| O=C(Cc1ccccc1)N/N=C/c1ccc(Cl)cc1Cl | -15.4% |
| COc1ccc(C(=O)CSc2nnc(NC(=O)C3CC(=O)N(c4cccc(OC)c4)C3)s2)cc1 (stereo not given) | -1.6% |
| Cc1nc2c(OCc3ccc(Cl)cc3)cccn2c1N(C)Cc1cccs1 | -9.7% |
| Oc1ccccc1C=NC1CCCCC1N=Cc1ccccc1O (stereo not given) | 7.8% |
| CCc1cc(=O)oc2cc(OCC(=O)N3CCCc4ccccc43)ccc12 | 22.6% |
| Cc1cccc(C)c1NC(=O)CNC(=O)c1ccc2c(c1)OCCO2 | 0.8% |

— PubChem BioAssay AID588492 (Sanford-Burnham Center for Chemical Genomics, 2011)
